Source: the supplement of paper PMC8728848
About 410 targets per protein were measured; listed, in parts, are those with the strongest signals and a random draw of the rest.

Legend:
Test in all cases: glycan array binding signal (z-score within array); higher = stronger binding
Details in all cases: glycan notation: IUPAC condensed, linker removed
[1] = biological target: GlcNAc(b1-2)[GlcNAc(b1-4)]Man(a1-3)[GlcNAc(b1-4)][GlcNAc(b1-2)[GlcNAc(b1-6)]Man(a1-6)]Man(b1-4)GlcNAc(b1-4)[Fuc(a1-6)]GlcNAc
How it was run: (§1)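 The binding signal is a Z-score computed within each array. Data were drawn from 3228 arrays in the Consortium for Functional Glycomics database, restricted to those with a known protein sequence. Scores were averaged over arrays of the same protein sequence at different concentrations or buffers, and over linkers, and negative values can be taken as non-binding.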

[2] = biological target: GlcNAc(b1-3)Gal(b1-4)GlcNAc(b1-2)Man(a1-3)[GlcNAc(b1-3)Gal(b1-4)GlcNAc(b1-2)Man(a1-6)]Man(b1-4)GlcNAc(b1-4)GlcNAc
How it was run: as §1

[3] = biological target: GlcNAc(b1-3)Gal(b1-4)GlcNAc(b1-3)Gal(b1-4)GlcNAc(b1-2)Man(a1-3)[GlcNAc(b1-3)Gal(b1-4)GlcNAc(b1-3)Gal(b1-4)GlcNAc(b1-2)Man(a1-6)]Man(b1-4)GlcNAc(b1-4)GlcNAc
How it was run: as §1

[4] = biological target: GlcNAc(b1-3)Gal(b1-4)GlcNAc(b1-3)Gal(b1-4)GlcNAc(b1-2)[GlcNAc(b1-3)Gal(b1-4)GlcNAc(b1-3)Gal(b1-4)GlcNAc(b1-6)]Man(a1-6)[GlcNAc(b1-3)Gal(b1-4)GlcNAc(b1-3)Gal(b1-4)GlcNAc(b1-2)Man(a1-3)]Man(b1-4)GlcNAc(b1-4)[Fuc(a1-6)]GlcNAc
How it was run: as §1

[5] = biological target: GlcNAc(b1-3)Gal(b1-4)GlcNAc(b1-3)Gal(b1-4)GlcNAc(b1-3)Gal(b1-4)GlcNAc(b1-2)Man(a1-3)[GlcNAc(b1-3)Gal(b1-4)GlcNAc(b1-3)Gal(b1-4)GlcNAc(b1-3)Gal(b1-4)GlcNAc(b1-2)Man(a1-6)]Man(b1-4)GlcNAc(b1-4)[Fuc(a1-6)]GlcNAc
How it was run: as §1

[6] = biological target: GlcNAc(b1-3)Gal(b1-4)GlcNAc(b1-3)Gal(b1-4)GlcNAc(b1-3)Gal(b1-4)GlcNAc(b1-2)[GlcNAc(b1-3)Gal(b1-4)GlcNAc(b1-3)Gal(b1-4)GlcNAc(b1-3)Gal(b1-4)GlcNAc(b1-6)]Man(a1-6)[GlcNAc(b1-3)Gal(b1-4)GlcNAc(b1-3)Gal(b1-4)GlcNAc(b1-3)Gal(b1-4)GlcNAc(b1-2)Man(a1-3)]Man(b1-4)GlcNAc(b1-4)[Fuc(a1-6)]GlcNAc
How it was run: as §1

[7] = biological target: Man(a1-2)Man(a1-6)[Man(a1-3)]Man(a1-6)[Man(a1-2)Man(a1-2)Man(a1-3)]Man
How it was run: as §1

[8] = biological target: Neu5Ac(a2-3)Gal(b1-3)[Fuc(a1-4)]GlcNAc(b1-3)Gal(b1-4)[Fuc(a1-3)]GlcNAc
How it was run: as §1

[9] = biological target: Neu5Ac(a2-3)Gal(b1-3)[Neu5Ac(a2-6)]GalNAc
How it was run: as §1

[10] = biological target: Neu5Ac(a2-3)Gal(b1-4)GlcNAc(b1-2)Man(a1-3)[GlcNAc(b1-2)Man(b1-4)GlcNAc(b1-2)Man(a1-6)]Man(b1-4)GlcNAc(b1-4)GlcNAc
How it was run: as §1

[11] = biological target: Neu5Ac(a2-3)Gal(b1-4)GlcNAc(b1-3)Gal(b1-4)GlcNAc
How it was run: as §1

[12] = biological target: Neu5Ac(a2-3)Gal(b1-4)GlcNAc(b1-3)Gal(b1-4)GlcNAc(b1-3)Gal(b1-4)GlcNAc(b1-2)Man(a1-3)[Neu5Ac(a2-3)Gal(b1-4)GlcNAc(b1-3)Gal(b1-4)GlcNAc(b1-3)Gal(b1-4)GlcNAc(b1-2)Man(a1-6)]GalNAc
How it was run: as §1

[13] = biological target: Neu5Ac(a2-3)Gal(b1-4)GlcNAc(b1-6)[Gal(b1-3)]GalNAc
How it was run: as §1

[14] = biological target: Neu5Ac(a2-3)Gal(b1-4)[Fuc(a1-3)]GlcNAc(b1-3)GalNAc
How it was run: as §1

[15] = biological target: Neu5Ac(a2-3)[GalNAc(b1-4)]Gal(b1-4)GlcNAc
How it was run: as §1

[16] = biological target: Neu5Ac(a2-6)Gal(b1-4)GlcNAc(b1-2)Man(a1-3)[GlcNAc(b1-2)Man(b1-4)GlcNAc(b1-2)Man(a1-6)]Man(b1-4)GlcNAc(b1-4)GlcNAc
How it was run: as §1

[17] = biological target: Neu5Ac(a2-6)Gal(b1-4)GlcNAc(b1-2)Man(a1-3)[Neu5Ac(a2-6)Gal(b1-4)GlcNAc(b1-2)Man(a1-6)]Man(b1-4)GlcNAc(b1-4)GlcNAc
How it was run: as §1

[18] = biological target: Neu5Ac(a2-6)Gal(b1-4)GlcNAc(b1-2)Man(a1-3)[Neu5Ac(a2-6)Gal(b1-4)GlcNAc(b1-2)Man(a1-6)]Man(b1-4)GlcNAc(b1-4)[Fuc(a1-6)]GlcNAc
How it was run: as §1

[19] = biological target: Neu5Ac(a2-6)Gal(b1-4)GlcNAc(b1-3)Gal(b1-4)GlcNAc(b1-3)Gal(b1-4)GlcNAc(b1-2)Man(a1-3)[Neu5Ac(a2-6)Gal(b1-4)GlcNAc(b1-3)Gal(b1-4)GlcNAc(b1-3)Gal(b1-4)GlcNAc(b1-2)Man(a1-6)]GalNAc
How it was run: as §1

[20] = biological target: Neu5Ac(a2-6)GalNAc(b1-4)GlcNAc6S
How it was run: as §1

[21] = biological target: Neu5Ac(a2-8)Neu5Ac(a2-8)Neu5Ac(a2-3)[Gal(b1-3)GalNAc(b1-4)]Gal(b1-4)Glc
How it was run: as §1

[22] = biological target: Neu5Ac9Ac(a2-6)Gal(b1-4)GlcNAc
How it was run: as §1

B1: BabA (Helicobacter pylori), O52269_HELPY (protein)
chain: AEDDGFYMSAGYQIGEAAQMVKNTKGIQELSDNYENLSNLLTRYSTLNTLIKLSADPSAVNAARENLGASAKNLIGDTKNSPAYQAVLLAINAAVGFWNVVGYVTQCGGNANGQKSTSSTTIFNNEPGYRSTSITCSLNGHMPGYYGPMSIENFKKLNEAYQILQTALKNGLPALKENNGTVNVTYSYTCSGEGNDNCSLQTTGVTNQNNGTKTETQTIDGKSVTTTISSKVVDSQ
- glycan array binding signal (z-score) [1]: -0.373
- glycan array binding signal (z-score) [2]: 0.363
- glycan array binding signal (z-score) [3]: 4.69
- glycan array binding signal (z-score) [4]: 3.66
- glycan array binding signal (z-score) [5]: 2.94
- glycan array binding signal (z-score) [6]: 2.92
- glycan array binding signal (z-score) [7]: -0.83
- glycan array binding signal (z-score) [8]: 0.749
- glycan array binding signal (z-score) [9]: 0.266
- glycan array binding signal (z-score) [10]: -1.52
- glycan array binding signal (z-score) [11]: -0.291
- glycan array binding signal (z-score) [12]: 9.34
- glycan array binding signal (z-score) [13]: 1.93
- glycan array binding signal (z-score) [14]: 0.626
- glycan array binding signal (z-score) [15]: -0.627
- glycan array binding signal (z-score) [16]: -0.829
- glycan array binding signal (z-score) [17]: -0.571
- glycan array binding signal (z-score) [18]: 1.19
- glycan array binding signal (z-score) [19]: 5.39
- glycan array binding signal (z-score) [20]: -0.637
- glycan array binding signal (z-score) [21]: 0.344
- glycan array binding signal (z-score) [22]: -0.224
